Assay results published in PMC5540273 (PLoS ONE, 2017).

Legend:
Details in all cases: concentration: 1 μM, replicates: in singlicate; n = 1
AAK1 = test system: AAK1
ABL1-nonphosphorylated = test system: ABL1-nonphosphorylated
ABL1-phosphorylated = test system: ABL1-phosphorylated
ABL2 = test system: ABL2
ACVR1B = test system: ACVR1B
ACVR1 = test system: ACVR1
ACVR2A = test system: ACVR2A
ACVR2B = test system: ACVR2B
ACVRL1 = test system: ACVRL1
ADCK3 = test system: T1, ADCK3
T1 construct: gene CABC1

ADCK4 = test system: ADCK4
AKT1 = test system: AKT1
AKT2 = test system: AKT2
AKT3 = test system: AKT3
ALK = test system: ALK
AMPK-alpha1 = test system: T2, AMPK-alpha1
T2 construct: gene PRKAA1

AMPK-alpha2 = test system: T3, AMPK-alpha2
T3 construct: gene PRKAA2

ANKK1 = test system: ANKK1
ARK5 = test system: T4, ARK5
T4 construct: gene NUAK1

ASK1 = test system: T5, ASK1
T5 construct: gene MAP3K5
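Note: KINOMEscan kinase panel screen.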

Row | Compound | %Inh (AAK1) | %Inh (ABL1-nonphosphorylated) | %Inh (ABL1-phosphorylated) | %Inh (ABL2) | %Inh (ACVR1B) | %Inh (ACVR1) | %Inh (ACVR2A) | %Inh (ACVR2B) | %Inh (ACVRL1) | %Inh (ADCK3) | %Inh (ADCK4) | %Inh (AKT1) | %Inh (AKT2) | %Inh (AKT3) | %Inh (ALK) | %Inh (AMPK-alpha1) | %Inh (AMPK-alpha2) | %Inh (ANKK1) | %Inh (ARK5) | %Inh (ASK1)
1 | O=C(Nc1n[nH]c2nc(-c3cccc(O)c3)ccc12)C1CC1 [SB-711805] | 33% | 94.2% | 88% | 27% | 13% | 32% | 43% | 74% | 0% | 0% | 0% | 0% | 0% | 4% | 0% | 0% | 0% | 0% | 0% | 0%
2 | O=C(Nc1n[nH]c2cc(-c3cccs3)ccc12)C1CC1 [SB-731284] | 73% | 81% | 61% | 0% | 0% | 0% | 0% | 17% | 0% | 0% | 0% | 0% | 0% | 0% | 28% | 0% | 0% | 45% | 0% | 0%
3 | Nc1ncc(-c2ccc3nccc(-c4ccncc4)c3c2)cc1S(=O)(=O)N1CCCCC1 [GSK1693850] | 0% | 0% | 0% | 9% | 0% | 53% | 2% | 9% | 37% | 65% | 33% | 0% | 1% | 0% | 22% | 0% | 1% | 35% | 0% | 14%
4 | N#CC1(c2cccc(C(=O)Nc3cccc(Oc4ccc5nc(NC(=O)C6CC6)sc5n4)c3)c2)CC1 | 3% | 100% | 98.7% | 95% | 0% | 0% | 3% | 1% | 0% | 40% | 2% | 27% | 6% | 0% | 15% | 17% | 27% | 0% | 0% | 0%
5 | CN(c1ccc(NC(=O)Nc2cccc(Cl)c2)cc1)c1ccnc(N)n1.Cl [GW830707] | 0% | 0% | 0% | 3% | 4% | 0% | 0% | 0% | 9% | 0% | 6% | 23% | 3% | 12% | 0% | 0% | 18% | 0% | 0% | 2%
6 | Fc1cc(Cl)ccc1Nc1ccnc2cc(-c3ccc(CN4CCSCC4)o3)ccc12 [GW560106] | 4% | 95.9% | 98.7% | 89% | 21% | 84% | 14% | 91% | 49% | 3% | 31% | 0% | 2% | 0% | 28% | 3% | 18% | 14% | 13% | 0%
7 | Cc1ccc(O)cc1Nc1ccnc2ccc(C(C)(C)C)cc12 [GW856805] | 10% | 98.1% | 99.6% | 90.2% | 24% | 24% | 8% | 62% | 1% | 0% | 88% | 27% | 29% | 18% | 44% | 8% | 19% | 7% | 0% | 1%
8 | N#Cc1cnc2cc(-c3cnc(CNCCN4CCOCC4)s3)ccc2c1Nc1ccc(Oc2ccccc2)cc1 [GW664114] | 31% | 97.4% | 49% | 58% | 0% | 0% | 0% | 0% | 0% | 0% | 36% | 0% | 0% | 0% | 34% | 21% | 30% | 45% | 10% | 5%
9 | O=C(Nc1n[nH]c2nc(-c3ccccc3O)ccc12)C1CC1 [SB-711880] | 17% | 68% | 44% | 55% | 0% | 0% | 0% | 0% | 0% | 3% | 17% | 0% | 0% | 0% | 0% | 90% | 0% | 0% | 0% | 0%
10 | COC(=O)Nc1nc2cc(Oc3ccc(NC(=O)Nc4cccc(SC)c4)cc3)ccc2[nH]1.Cl [GW697999] | 0% | 91.4% | 90.1% | 76% | 0% | 0% | 0% | 0% | 0% | 0% | 48% | 0% | 0% | 0% | 25% | 5% | 0% | 10% | 0% | 2%
